This note sets out measurements from PubChem BioAssay AID1527 (The Scripps Research Institute Molecular Screening Center, 2009).

Screen size: about 290,000 compounds; about 2,600 (0.9%) were called active.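 How the source made its calls: active means inhibition above the mean of all tested compounds plus 3 SD, cutoff set per screening run (cut at about 7.5% in these data); inactive means the rest.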 For the sample, actives were picked, then their nearest neighbours and some compounds at random.

The test has as its system VIM-2 metallo-beta-lactamase (Pseudomonas aeruginosa). As to the kind of experiment: VIM-2 metallo-beta-lactamase inhibitors, primary screen, biochemical, epi-absorbance readout, Pseudomonas aeruginosa enzyme (AID 1527).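 Further: red hydrolysis product quenches plate fluorescence so inhibitors raise well fluorescence; 0% = enzyme with DMSO and 100% = DMSO without enzyme.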 Particulars: purified VIM-2, nitrocefin hydrolysis, epi-absorbance fluorescence; at 5.6 µM; stronger effect = higher value.
Consider `O=C(COc1ccc2c3c(c(=O)oc2c1)CCC3)NC1CCCCC1`, for which the inhibition was -1.01% (inactive).
Turning to `COc1ccc(C(=O)NCCNc2ccc([N+](=O)[O-])cn2)cc1`, the inhibition is 0.89% (inactive).
Regarding `COC(=O)N/N=C/c1ccc(-c2ccc(Cl)c(Cl)c2)o1`, the inhibition was -1.8% (inactive).
Turning to `COC(=O)c1ccc(-c2noc(CN(Cc3ccccn3)CC3CCCO3)n2)cc1` (stereo not drawn), the inhibition was 19.8% (active).
The value for `CCCCn1c(SCC(=O)N2CCOCC2)nc2c1c(=O)n(C)c(=O)n2C` was 1.45% (inactive); that for `N#Cc1c2c(c(-c3ccccc3)[nH]c1=O)CCCC2` was -0.97% (inactive); that for `CN1CCN(c2ccc(NC(=O)c3ccccc3)cc2)CC1` was 5.59% (inactive).
In the case of `CC(=O)c1ccc(Cc2ncc(C(F)(F)F)cc2Cl)s1`, the inhibition is -0.62% (inactive).
The value for `O=S(=O)(NC1CCCCC1N1CCCCC1)c1ccc(Cl)cc1` (stereo not drawn) was -1.53% (inactive); that for `CCOCCCNc1nc(-c2ccccc2)nc2ccccc12` was 1.44% (inactive).
Consider `COc1ccc(CCn2c(=N)c(C(=O)NCC3CCCO3)cc3c(=O)n4cccc(C)c4nc32)cc1OC` (stereo not drawn), for which the inhibition was 16.1% (active).
Regarding `COc1ccc(Cc2nnc(NS(=O)(=O)Cc3ccccc3)s2)cc1`, the inhibition was 13.9% (active).
Turning to `NS(=O)(=O)c1ccc(NC(=O)COC(=O)c2cc3ccccc3oc2=O)cc1`, the inhibition is 0.95% (inactive).
As for `NS(=O)(=O)c1ccc(NC(=O)COC(=O)c2c3c(nc4ccccc24)/C(=C\c2ccc4c(c2)OCO4)CCC3)cc1`, the inhibition was 23.9% (active).
As to `COCCNC(=O)c1ccc(-n2c(SCc3cccnc3)nc3ccccc3c2=O)cc1`, the inhibition was -1.16% (inactive).
The result for `CCOC(=O)C1(c2ccccc2)NC(c2ccc(N(C)C)cc2)C2C(=O)N(C)C(=O)C21` (stereo not drawn) reads -1.25% (inactive); that for `Cc1cc(C)c([N+](=O)[O-])cc1-c1ccc(/C=N/NC(=O)c2nonc2N)o1`, -3.27% (inactive).
Turning to `CC(=O)c1cccc(NC(=O)COc2ccc(S(=O)(=O)N3CCOCC3)cc2)c1`, the inhibition is -2.94% (inactive).
For `Cc1ccc2nc3n(c(=O)c2c1)CCC3`, the inhibition is -2.8% (inactive).
Consider `Oc1ccc2ccc3cccc[n+]3c2c1`, for which the inhibition is 34.2% (active).
Regarding `Nc1nc(SCc2cccc(Br)c2)n[nH]1`, the inhibition is -2.53% (inactive).
Take `CCn1c(=N)c(C(=O)NCCCOC)cc2c(=O)n3cccc(C)c3nc21`: the inhibition was 10.5% (active).
Turning to `C/C(=N\NS(=O)(=O)c1ccc(Br)cc1)c1cccs1`, the inhibition is -5.12% (inactive).
Take `CCOc1c(OC)cccc1C(=O)NCC1(c2ccccc2)CCCC1`: the inhibition is -2.24% (inactive).
The result for `Cc1nc(/N=C(\N)NC(=O)NC2CCCCC2)nc2ccccc12` reads -2.89% (inactive).
On to `Cc1cccn2c(=O)c3cc(C(=O)NC4CCCCC4)sc3nc12`, for which the inhibition was 8.99% (active).
With `COc1ccc(C)cc1S(=O)(=O)N(CC(=O)Nc1cccc([N+](=O)[O-])c1)c1ccc(C)cc1`, the inhibition is -0.96% (inactive).
The value for `Cc1cc(OCC(=O)Nc2c(C)n(C)n(-c3ccccc3)c2=O)ccc1[N+](=O)[O-]` was -4.47% (inactive).
For the compound `NC(=O)COc1ccc2c3c(c(=O)oc2c1)CCCCC3`, the inhibition is 7.97% (active).
Consider `C/C(N)=C(/C#N)C(=O)COC(=O)C1=NN(c2ccccc2)C(=O)CC1`, for which the inhibition is -2.51% (inactive).
`CC(=O)Nc1ccccc1Sc1ccc2c3c(cccc13)C(=O)N(c1ccc(C)cc1)C2=O`: the inhibition was -3.98% (inactive).
Consider `CCOc1cc(/C=C2\SC(N3CCCC(C)C3)=NC2=O)ccc1O` (stereo not drawn), for which the inhibition was 14.7% (active).
Turning to `CC1CCN(C2=NC(=O)/C(=C/c3ccc(O)cc3)S2)CC1`, the inhibition was 1.8% (inactive).
In the case of `Cc1ccccc1-c1n[nH]c(=S)n1C`, the inhibition was 2.67% (inactive).
Consider `CCOC(=O)N1CCC(N2Cc3cccc(C(=O)Nc4ccc(S(=O)(=O)N(CC)CC)cc4)c3C2=O)CC1`, for which the inhibition is 1.9% (inactive).
With `COc1ccc(C(=O)N/N=c2\oc3ccccc3cc2C(N)=O)cc1`, the inhibition is -2.23% (inactive).
Consider `COc1ccc(C(=O)C2CCCN(C(=O)c3cc(C)on3)C2)cc1F` (stereo not drawn), for which the inhibition was -2.54% (inactive).
Regarding `Cc1cccc(-c2nc(Nc3ccc(O)cc3)c3ccccc3n2)c1`, the inhibition is -0.38% (inactive).
Consider `CS(=O)(=O)N1CCCC(C(=O)Nc2ccccc2C(F)(F)F)C1` (stereo not drawn), for which the inhibition was -0.2% (inactive).
On to `CC1CCCCC1NC(=O)/C(C#N)=C/C=C/c1ccccc1[N+](=O)[O-]` (stereo not drawn), for which the inhibition is -2.25% (inactive).
The result for `OC(CN1C2=NCCCN2c2ccccc21)c1ccc(Br)cc1` (stereo not drawn) reads -1.66% (inactive); that for `O=c1oc2ccccc2c(NC2CCCCC2)c1NS(=O)(=O)c1ccc(Cl)cc1`, -2.68% (inactive); that for `O=C1c2ccccc2C(=O)c2c1cccc2N1CCN(CCO)CC1`, 8.84% (active).
As for `COc1ccc(S(=O)(=O)N2CCN(C)CC2)c(C)c1`, the inhibition is 1.39% (inactive).
The value for `CC(=O)Nc1ccc(Nc2c3ccccc3nc3ccccc23)cc1` was 9.49% (active); that for `Cc1sc2ncn(CC(=O)NCCCC(=O)NCc3ccc(F)cc3)c(=O)c2c1C` was 0.04% (inactive).
As to `COc1ccc(CN2CC(C(=O)NC3CCCCC3)CC2=O)cc1` (stereo not drawn), the inhibition was 0.64% (inactive).
The value for `CC(NC(=O)C1CCCN(S(=O)(=O)c2ccc(-n3cnnn3)cc2)C1)c1ccc(F)cc1` (stereo not drawn) was 1.19% (inactive).
Consider `CC(Nc1nc(N2CCCC2)nc2ccccc12)c1ccccc1` (stereo not drawn), for which the inhibition is 10.3% (active).
Turning to `COCCCNC(NC(=O)c1ccc(C)cc1)C(Cl)(Cl)Cl` (stereo not drawn), the inhibition is -1.71% (inactive).
In the case of `CCOC(=O)C1=C(O)/C(=C/c2ccc(OCC(=O)Nc3ccc(C)cc3)cc2)N=C1C`, the inhibition was -1.99% (inactive).
As to `CCCCN(C)CCCNC(=O)c1cc(-c2cccs2)nc2ccccc12`, the inhibition was -1.4% (inactive).
For the compound `Cc1c2cnn(CC(=O)NCc3ccccn3)c(=O)c2c(C)n1Cc1ccc(Cl)cc1`, the inhibition is -1.23% (inactive).
Take `Cc1cc(C)c2c(n1)nn1c(N3CCOCC3)cc(C)nc21`: the inhibition is 16.1% (active).
With `CCCCc1nc2cc(C(=O)NCCc3cnn(C)c3)ccc2o1`, the inhibition was 1.12% (inactive).
Turning to `CCN(CC)C(=O)CSC(Nc1cccc(F)c1)=C(C#N)C#N`, the inhibition was -4.85% (inactive).
With `CN(C)c1ccnc2sc(C(=O)c3ccccc3)c(N)c12`, the inhibition is -2.05% (inactive).
In the case of `CC(C)[C@H](NC(=O)N1CC(=O)Nc2ccccc21)C(=O)N[C@@H](Cc1c[nH]c2ccccc12)C(=O)O`, the inhibition is -2.42% (inactive).
On to `O=C(CNC(=O)OCc1ccccc1)Oc1cc2oc(=O)cc(-c3ccccc3)c2cc1Cl`, for which the inhibition was 2.38% (inactive).
The value for `C=CCNC(=S)NNC(=O)c1cc(Cl)ccc1OC` was -5.71% (inactive).
Regarding `COc1ccc(/C=N/S(=O)(=O)c2ccccc2)cc1OC`, the inhibition was 2.08% (inactive).
With `O=c1oc2c(CN3CCCCC3)c(O)ccc2c2c1CCCCC2`, the inhibition was -1.98% (inactive).
As to `O=C(CCl)NNc1nc(-c2ccccc2)c2cc(Cl)ccc2n1`, the inhibition is -3.67% (inactive).
The value for `O=C(NC1CC1)c1ccc2c(c1)NC(=O)c1ccccc1S2` was 1.27% (inactive).
As for `Cc1ccccc1-n1nc(C)c2cc(C(=O)NC3CC3)sc21`, the inhibition was -1.43% (inactive).
The value for `O=S(=O)(c1ccc(Br)cc1)N1CCC(c2nc3ccccc3[nH]2)CC1` was -4.39% (inactive).
With `COCCCNC(=S)N(CCN(C)C)Cc1cc2cc3c(cc2[nH]c1=O)OCCO3`, the inhibition was 1.43% (inactive).
Consider `CCc1nc(Nc2ccc3nccnc3c2)c2oc3ccccc3c2n1`, for which the inhibition was 6.61% (inactive).
The result for `CN(C)CCSc1nc(N)c2c3c(sc2n1)COC(C)(C)C3` reads 10.3% (active); that for `COCCNc1cc(NCCOC)c([N+](=O)[O-])cc1[N+](=O)[O-]`, -3.48% (inactive); that for `COc1ccc(-c2ccc(CNCCCN3CCOCC3)o2)cc1Cl`, -0.71% (inactive).
Consider `NS(=O)(=O)c1ccc(N=Nc2c(O)[nH]c3ccc(Br)cc23)cc1`, for which the inhibition was -2.22% (inactive).
For `Cc1cnc(C(=O)OCc2c(C)cc(C(C)(C)C)cc2C)cn1`, the inhibition is 0.21% (inactive).
As for `Cc1cccn2c(=O)c3cc(C(=O)NCCN4CCOCC4)c(=N)n(Cc4cccnc4)c3nc12`, the inhibition was 4.67% (inactive).
Turning to `CCC(C)c1ccc(NC(=S)N2CCCC2)cc1` (stereo not drawn), the inhibition was -4.58% (inactive).
Take `OCCN1CCN(c2nnc(-c3ccccc3)c3ccccc23)CC1`: the inhibition is 1.21% (inactive).
As to `COc1ccc(CNc2ccc3c(c2)CCC3)cc1OC`, the inhibition is -1.76% (inactive).
The result for `C[C@H](NC(=O)[C@@H]1Cc2ccccc2CN1C(=O)OC(C)(C)C)C(=O)NC1CCCC1` reads -2.43% (inactive); that for `O=C1N=C(N2CCCC2)S/C1=C\c1cccc(Br)c1`, -0.86% (inactive); that for `COc1ccc(-c2nn(C)c(=O)c3ccccc23)cc1NC(=O)COc1ccccc1`, 3.19% (inactive).
Regarding `COc1cccc(NC(=O)C(=O)c2cn(CC(=O)N3CCOCC3)c3ccccc23)c1`, the inhibition is 1.81% (inactive).
The result for `Cc1ccccc1OCCOc1ccc([N+](=O)[O-])cc1/C=N/n1cnnc1` reads -0.56% (inactive).
For `Cc1nc2ccccc2c2oc(C(=O)NCCCN3CCC(C)CC3)cc12`, the inhibition was 16.2% (active).
On to `CC(Oc1cc2oc(=O)c3c(c2cc1Cl)CCCC3)C(=O)NCc1ccncc1` (stereo not drawn), for which the inhibition was 7.79% (active).
Take `Cc1ccccc1NC(=O)C1CCN(C(=O)NC2CCCCC2)CC1`: the inhibition is -1.56% (inactive).
As for `Cc1cc(OCCCCOc2ccc(C#N)cc2)ccc1[N+](=O)[O-]`, the inhibition was -2.44% (inactive).
For `CCN(CC)CCCNC(=O)c1cc(-c2cccc(Cl)c2)on1`, the inhibition is -2.99% (inactive).
Take `Cc1cccc(N2C(=O)c3cccnc3C2=O)c1`: the inhibition was -0.49% (inactive).
The value for `Cc1cc2c(cc1C)N(Cc1ccccc1)C1=NCCCN12` was 8.88% (active).
For `Cc1ccc(NS(=O)(=O)c2cn(C)c(=O)n(C)c2=O)c(C)c1`, the inhibition was -0.4% (inactive).
Consider `C=CCn1c(SCc2ccc(C(=O)NCCO)cc2)nc2ccccc2c1=O`, for which the inhibition is 9.03% (active).
Turning to `O=C1/C(=C/c2cccs2)CCC1C1CCCC1` (stereo not drawn), the inhibition was -3.15% (inactive).
In the case of `Cc1ccccc1NC(=O)C1CCCN(C(=O)NCc2ccccc2)C1` (stereo not drawn), the inhibition is -2.35% (inactive).

One may read the inhibition as the relative decrease from the control value, in per cent.
